# Screening data deposited in PubChem by Buhrlage Lab, Dana-Farber Cancer Institute and Novartis Institutes for BioMedical Research (Cambridge, Mass).
# USP30 inh – human USP30 deubiquitinase inhibition; Q70CQ3; purified USP30, Ub-rhodamine cleavage fluorescence; inhibition, % at 25 µM; 47,000 tested, 5.3% active
# USP8 block – human USP8 deubiquitinase inhibition; purified USP8, Ub-rhodamine cleavage fluorescence, 30 min; AID 1645853; inhibition, % at 20 µM; 47,000 tested, 4.2% active; P40818
# USP28 inh – human USP28 deubiquitinase inhibition | Q96RU2 | purified USP28, Ub-rhodamine cleavage fluorescence, 30 min | inhibition, % at 25 µM | 47,000 tested, 3% active
# USP17 block – inhibitors of human USP17 deubiquitinase. purified USP17, Ub-rhodamine cleavage fluorescence, 3 h. 47,000 tested, 6.5% active. AID 1645855. inhibition, % at 50 µM
# USP10 inh – inhibitors of human USP10 deubiquitinase; Q14694; purified USP10, Ub-rhodamine fluorescence, 60 min; inhibition, % at 20 µM; 47,000 tested, 1.1% active
# USP7 inh – blocks human USP7 ubiquitin-rhodamine cleavage | purified USP7, Ub-rhodamine cleavage fluorescence | Q93009 | inhibition, % at 20 µM | 47,000 tested, 0.3% active
# Hits are given with their value; 0 = inactive; - = no result shown. Rows were chosen to be rich in hits. Some 13% of all compounds tested hit in one or more screens of this group. No stated cut-off is given here; in the data, active means inhibition above about 30%; inactive means the rest.
SMILES,USP30 inh,USP8 block,USP28 inh,USP17 block,USP10 inh,USP7 inh
O=C(Nc1ccncc1)c1ccc[nH]c1=O,0,0,0,0,0,0
COc1ccc(CNC(=O)c2cc(-c3ccccn3)n[nH]2)cc1,0,0,0,0,0,0
COc1ccccc1NCc1c(C)nn(-c2ccccc2)c1C,0,0,0,0,0,0
COc1cc([C@@H]2c3c(C)nn(C)c3NC(=O)[C@H]2NC(=O)c2cccc(C)c2)cc2c1OCCO2,0,0,0,0,0,0
Cc1nc2ccccc2nc1SCC(=O)Nc1ccc2c(c1)OCO2,65.6,0,0,46.8,0,0
c1ccc(-c2nc(-c3nnn(-c4ccccc4)c3-c3ccncc3)no2)cc1,0,0,0,51,0,0
COc1ccccc1CC(=O)N[C@@H](C)c1nc2cc(-c3ccccc3F)ncn2n1,38.6,0,0,0,0,0
CCN(C=C1NC(=O)c2ccccc2N1)CC(=O)Nc1cc(Cl)ccc1-n1cncn1,0,0,0,0,0,0
COc1ccc(CCn2c(-c3ccc(C)cc3)nc3c(c(=O)c4ccccc4n3C)c2=O)cc1,0,0,0,0,0,0
O=C(Cn1cnc2cc([N+](=O)[O-])ccc2c1=O)NCc1ccc2c(c1)OCO2,0,39.1,0,0,0,0
Cn1c2ccccc2c(=O)c2c(=O)n(-c3ccccc3)c(-c3ccc(Cl)cc3)nc21,0,0,0,0,0,0
Cc1nc2cc(N3CC(C(=O)Nc4cccc(C)c4C)CC3=O)ccc2o1 (centres undefined),33,0,0,0,0,0
CCc1nc2c(NC(=O)NC3CCCCC3)cccn2n1,0,31.9,0,0,0,0
O=C(Nc1ccccc1)C1COc2ccccc2C1 (centres undefined),0,0,0,32,0,0
CC1CCC(NC(=O)C2(C)Cc3ccccc3C(=O)N2C2CCCCC2)CC1 (centres undefined),30,0,0,0,0,0
O=C(Nc1nccs1)C1c2ccccc2C(=O)N(Cc2ccccc2)C12CCCC2 (centres undefined),0,69,0,0,0,0
O=C(Cc1cc(-c2ccc(F)cc2)on1)NCc1ccc(Cl)cc1,0,0,0,0,0,0
O=C(c1cnccn1)N1CCC(c2cc(-c3ccccc3)n[nH]2)CC1,0,0,0,0,0,0
COc1ccc(-c2nc(-c3nnn(Cc4ccc(F)cc4)c3C)no2)c(OC)c1,66,60,40,34,0,0
O=C(OC1CCCCC1=O)c1c2c(nc3ccccc13)CCCCC2 (centres undefined),0,0,0,0,0,0
COc1cccc(N2CCN(CC3C(=O)O[C@@H]4C[C@@]5(C)CCC=C(C)C5=C[C@H]34)CC2)c1 (some centres undefined),0,0,0,0,0,0
CC(C)n1ncc2c(C(=O)NCCc3ccc(F)cc3)cc(C3CC3)nc21,0,0,42,0,0,0
CCc1nnc(C2CCN(S(=O)(=O)c3ccc(F)cc3)CC2)s1,0,0,0,0,0,0
CCOCc1ccc(C(=O)N[C@H](C)c2nc3cc(-c4ccc(OC)cc4)ncn3n2)cc1,40.7,0,0,0,34.9,0
COc1ccc(NC(=O)N2CCCC2c2c(C)noc2C)cc1OC (centres undefined),0,0,0,0,0,0
SMILES,USP30 inh,USP8 block,USP28 inh,USP17 block,USP10 inh,USP7 inh
O=S(=O)(NC1CC1)c1ccc(S(=O)(=O)N2CCCC3(CCCCC3)C2)cc1,40.8,0,0,-,0,0
Cc1ccc(NC(=O)Cn2cc(-c3nc(C4CC4)no3)ccc2=O)cc1C,0,0,0,0,0,0
CCc1nc2c(C#N)c(-c3ccc(Cl)cc3)ccn2n1,83,36,41,66,0,0
Cc1ccc(CNC(=O)c2nc(-c3cn(-c4ccccc4)nc3C)no2)cc1,0,0,0,0,0,0
Cc1nc(C2CCN(C(=O)Cc3ccccc3)CC2)ncc1C(N)=O,0,0,0,0,0,0
COc1cn(-c2ccc(F)cc2)nc1C(=O)Nc1ccc(F)c(F)c1,32,0,0,35,0,0
Cn1c(-c2nnc(SCC(=O)Nc3ccc4c(c3)OCO4)o2)cc2ccccc21,0,0,0,0,0,0
O=S(=O)(c1ccc(Oc2ncnc3sc(-c4ccccc4)cc23)c(Cl)c1)N1CCOCC1,0,0,0,0,0,0
Cc1nnn(C23CC4CC(CC(C(=O)Nc5ccc6c(c5)OCO6)(C4)C2)C3)n1,0,57.7,0,0,0,0
CC(C)c1ccc(NC(=O)Cn2c(=O)n(Cc3ccncc3)c(=O)c3ncccc32)cc1,0,0,0,0,0,0
COc1ccc2c(C)c(CC(=O)N[C@@H](Cc3c[nH]c4ccc(O)cc34)C(=O)O)c(=O)oc2c1C,0,45,0,0,0,0
Cc1cccc2c(=O)c3c([nH]c12)CCN(CC(=O)NCc1ccccc1)C3,0,0,0,0,0,0
COc1ccc(-c2nc(-c3nnn(Cc4cccc(F)c4)c3C)no2)cc1OC,0,0,0,0,0,0
CN1CCC(C(=O)N2CCC[C@@H]3[C@H]2C/C=C/Cc2ccccc2OCC(=O)N3C)CC1,0,0,0,0,0,0
CCc1ccc2ncc(S(=O)(=O)c3ccc(Cl)cc3)c(N3CCOCC3)c2c1,0,0,0,0,0,0
Cc1ccc(NC(=O)Nc2ccc(C)n(CC(=O)Nc3ccc(C)c(C)c3)c2=O)cc1,0,93,0,0,66,43
Clc1ncc(CN2CCc3ccccc3C2)s1,0,35.4,37.7,0,0,0
CCn1cc2c(n1)c(=O)n(Cc1ccccc1)c(=O)n2CC(=O)Nc1ccc(C(C)C)cc1,0,71.2,0,40.2,0,0
CC(OC(=O)c1c2c(nc3ccccc13)CCCC2)C(=O)Nc1ccc(N(C)C)cc1 (centres undefined),0,0,0,40.5,0,0
Cc1ccc2[nH]cc(S(=O)(=O)c3cc(Cl)cc(Cl)c3)c(=O)c2c1,0,0,0,47.8,0,0
Cc1nc(Nc2ccc(Cl)cn2)sc1C(=O)NCc1ccccn1,0,50,0,0,0,0
Cc1cnc(C2COCCN2C(=O)c2ccc3c(c2)OCO3)[nH]1 (centres undefined),0,0,0,0,0,0
O=c1[nH]c(C2CCN(S(=O)(=O)c3ccc(S(=O)(=O)NC4CCCC4)cc3)CC2)nc2c1nnn2Cc1cccc(Cl)c1,59,0,38,0,37,0
Cc1ccc(CNC(=O)c2c(O)c3ccccc3[nH]c2=O)cc1,0,40,0,0,0,0
COc1cc(N)c(Cl)cc1C(=O)OCC(=O)NCc1ccc2c(c1)OCO2,0,0,0,0,0,0
COc1ccccc1NS(=O)(=O)c1ccc(-c2cc(C)[nH]n2)s1,0,0,0,0,0,0
Cc1ccc(NC(=O)CSc2nc3c(cc2C#N)C(=O)CCC3)cc1,0,0,0,55,0,0
NCc1ccc(C(=O)N2CCC3(CC2)C(=O)Nc2ccccc23)cc1,0,85,0,0,0,0
Cc1cc(C)cc(N=c2oc3cc(O)ccc3cc2C(=O)NCC2CCCO2)c1 (centres undefined),0,0,0,0,0,0
CNC(=O)CC1NC(=O)c2csc(n2)-c2ccc(-c3nc(C4=NC(C(=O)N5CCCC5C(N)=O)CO4)cs3)nc2-c2csc(n2)-c2csc(n2)C(C(O)c2ccccc2)NC(=O)CNC(=O)c2nc(sc2COC)C(C(C)C)NC(=O)c2nc1sc2C (centres undefined),0,0,42.4,74.9,0,0
